“And” between values parts separate entries of the source, which are not always exact repeats. Equal entries are not always repeated.

The record followed here is ChEMBL document CHEMBL1961873, “Compounds: GSK PKIS; Assays: Nanosyn kinase panel” (2012).

Assay [1] addresses Ribosomal protein S6 kinase alpha-6 (Homo sapiens) (UniProt Q9UK32). As to conditions: at 1 µM.
The target in assay [2] is T1, Serine/threonine-protein kinase Sgk1 (Homo sapiens) (UniProt O00141).
T1 sequence (whole entry): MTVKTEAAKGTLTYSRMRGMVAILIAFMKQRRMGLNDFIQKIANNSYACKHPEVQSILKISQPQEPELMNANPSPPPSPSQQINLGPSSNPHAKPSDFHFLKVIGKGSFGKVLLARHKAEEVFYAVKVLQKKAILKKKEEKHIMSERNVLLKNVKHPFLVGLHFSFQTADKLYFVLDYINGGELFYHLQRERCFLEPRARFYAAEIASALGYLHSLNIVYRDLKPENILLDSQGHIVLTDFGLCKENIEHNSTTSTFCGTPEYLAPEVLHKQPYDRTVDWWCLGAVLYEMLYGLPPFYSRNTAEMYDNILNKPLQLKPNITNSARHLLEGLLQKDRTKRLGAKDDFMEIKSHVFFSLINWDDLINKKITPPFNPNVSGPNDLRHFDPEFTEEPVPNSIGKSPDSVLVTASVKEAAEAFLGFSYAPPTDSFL
As to conditions: at 0.1 µM.

Assay [3] deals with T1, Serine/threonine-protein kinase Sgk1 (Homo sapiens). Particulars: at 1 µM.
The target in assay [4] is T2, Serine/threonine-protein kinase Sgk2 (Homo sapiens) (UniProt Q9HBY8).
T2 sequence (whole entry): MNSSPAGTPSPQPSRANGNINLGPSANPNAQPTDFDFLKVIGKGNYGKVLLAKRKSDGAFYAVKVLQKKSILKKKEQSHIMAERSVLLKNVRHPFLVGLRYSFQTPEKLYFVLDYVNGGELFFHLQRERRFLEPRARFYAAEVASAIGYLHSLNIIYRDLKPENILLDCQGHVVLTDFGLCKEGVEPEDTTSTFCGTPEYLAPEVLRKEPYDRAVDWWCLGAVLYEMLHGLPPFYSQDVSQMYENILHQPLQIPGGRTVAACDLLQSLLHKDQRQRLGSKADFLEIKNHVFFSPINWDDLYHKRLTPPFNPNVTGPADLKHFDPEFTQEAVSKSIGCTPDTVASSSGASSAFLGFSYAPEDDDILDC
As to conditions: at 0.1 µM.

Assay [5] has as its target T2, Serine/threonine-protein kinase Sgk2 (Homo sapiens). Particulars: at 1 µM.
Assay [6] has as its target T3, Serine/threonine-protein kinase Sgk3 (Homo sapiens) (UniProt Q96BR1).
T3 sequence (whole entry): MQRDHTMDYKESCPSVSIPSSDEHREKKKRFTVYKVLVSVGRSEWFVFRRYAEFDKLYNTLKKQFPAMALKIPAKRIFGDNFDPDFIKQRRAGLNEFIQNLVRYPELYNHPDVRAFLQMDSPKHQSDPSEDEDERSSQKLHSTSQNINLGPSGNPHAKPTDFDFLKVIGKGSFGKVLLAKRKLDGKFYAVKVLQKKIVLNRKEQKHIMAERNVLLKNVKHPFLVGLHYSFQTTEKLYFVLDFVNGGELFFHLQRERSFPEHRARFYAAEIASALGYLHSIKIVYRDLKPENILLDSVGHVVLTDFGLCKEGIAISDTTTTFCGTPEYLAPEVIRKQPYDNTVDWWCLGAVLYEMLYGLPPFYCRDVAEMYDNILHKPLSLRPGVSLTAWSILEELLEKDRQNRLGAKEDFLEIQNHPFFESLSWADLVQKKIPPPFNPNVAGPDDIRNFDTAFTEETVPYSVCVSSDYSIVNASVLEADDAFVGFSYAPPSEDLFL
As to conditions: at 0.1 µM.

Assay [7] has as its target T3, Serine/threonine-protein kinase Sgk3 (Homo sapiens). Particulars: at 1 µM.
The target of assay [8] is 5'-AMP-activated protein kinase catalytic subunit alpha-1 (Homo sapiens) (UniProt Q13131). As to conditions: at 0.1 µM.
The target is the same in assay [9]. Particulars: at 1 µM.
Assay [10] addresses 5'-AMP-activated protein kinase catalytic subunit alpha-2 (Homo sapiens) (UniProt P54646). Particulars: at 0.1 µM.

Ribosomal protein S6 kinase alpha-6 (Homo sapiens), sequence (Q9UK32 whole entry): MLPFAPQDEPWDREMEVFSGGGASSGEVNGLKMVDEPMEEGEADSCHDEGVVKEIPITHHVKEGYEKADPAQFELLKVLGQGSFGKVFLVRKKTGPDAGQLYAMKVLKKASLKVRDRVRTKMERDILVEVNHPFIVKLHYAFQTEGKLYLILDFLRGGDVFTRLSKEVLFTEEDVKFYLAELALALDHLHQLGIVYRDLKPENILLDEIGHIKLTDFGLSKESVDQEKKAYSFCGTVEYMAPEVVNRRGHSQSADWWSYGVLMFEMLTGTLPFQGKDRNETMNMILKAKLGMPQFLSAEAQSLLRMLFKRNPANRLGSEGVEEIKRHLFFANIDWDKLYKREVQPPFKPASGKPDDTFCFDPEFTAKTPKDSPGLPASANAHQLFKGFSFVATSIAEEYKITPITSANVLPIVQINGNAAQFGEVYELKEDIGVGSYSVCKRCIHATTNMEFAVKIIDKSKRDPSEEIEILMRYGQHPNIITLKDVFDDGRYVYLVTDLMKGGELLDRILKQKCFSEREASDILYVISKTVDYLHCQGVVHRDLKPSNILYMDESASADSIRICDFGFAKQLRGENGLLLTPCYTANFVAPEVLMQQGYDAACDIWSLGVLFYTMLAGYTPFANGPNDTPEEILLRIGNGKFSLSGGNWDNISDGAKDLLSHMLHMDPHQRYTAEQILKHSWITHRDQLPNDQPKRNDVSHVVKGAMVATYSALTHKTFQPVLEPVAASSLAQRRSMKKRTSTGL
5'-AMP-activated protein kinase catalytic subunit alpha-2 (Homo sapiens), sequence (P54646 whole entry, looked up): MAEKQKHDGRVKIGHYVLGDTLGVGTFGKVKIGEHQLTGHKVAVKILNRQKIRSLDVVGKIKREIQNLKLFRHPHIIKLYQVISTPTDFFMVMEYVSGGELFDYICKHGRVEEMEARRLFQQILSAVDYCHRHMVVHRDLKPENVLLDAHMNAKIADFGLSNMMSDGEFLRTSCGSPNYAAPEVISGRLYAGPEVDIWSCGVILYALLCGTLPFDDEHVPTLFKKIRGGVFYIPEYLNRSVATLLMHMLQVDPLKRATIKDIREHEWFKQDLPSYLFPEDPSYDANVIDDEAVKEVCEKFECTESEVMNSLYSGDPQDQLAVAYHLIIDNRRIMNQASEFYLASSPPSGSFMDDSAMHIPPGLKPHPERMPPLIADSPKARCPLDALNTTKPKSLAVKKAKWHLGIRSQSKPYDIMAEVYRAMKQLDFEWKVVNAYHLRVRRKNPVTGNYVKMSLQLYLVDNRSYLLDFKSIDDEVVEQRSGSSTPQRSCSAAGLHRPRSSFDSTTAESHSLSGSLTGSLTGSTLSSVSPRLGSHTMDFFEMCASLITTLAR
5'-AMP-activated protein kinase catalytic subunit alpha-1 (Homo sapiens), sequence (Q13131 whole entry, looked up): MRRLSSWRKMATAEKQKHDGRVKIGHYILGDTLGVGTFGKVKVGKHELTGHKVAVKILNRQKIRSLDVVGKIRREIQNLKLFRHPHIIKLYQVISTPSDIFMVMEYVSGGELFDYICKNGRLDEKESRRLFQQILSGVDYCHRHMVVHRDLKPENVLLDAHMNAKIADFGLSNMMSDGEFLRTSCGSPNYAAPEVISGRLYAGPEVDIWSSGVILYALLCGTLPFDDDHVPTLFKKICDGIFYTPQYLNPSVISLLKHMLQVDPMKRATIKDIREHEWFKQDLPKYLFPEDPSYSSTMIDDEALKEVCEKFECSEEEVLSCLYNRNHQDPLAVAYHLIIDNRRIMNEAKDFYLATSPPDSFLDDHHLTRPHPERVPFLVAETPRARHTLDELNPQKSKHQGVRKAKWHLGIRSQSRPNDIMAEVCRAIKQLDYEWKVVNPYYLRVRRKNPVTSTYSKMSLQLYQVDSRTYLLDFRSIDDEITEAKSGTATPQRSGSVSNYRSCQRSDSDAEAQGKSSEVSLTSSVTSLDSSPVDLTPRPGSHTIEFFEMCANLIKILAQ

Usually inhibition stands for the drop in the measured response relative to a control, in per cent. With `Cc1ccc(-c2cc3c(NC(=O)C4CC4)ncnc3o2)cc1`, the inhibition in assay [1] is 2.4%; in assay [2], 2.2%; in [3] it was 3%; in assay [4], 5.33%; in assay [5] it was 8.63%; in assay [6], 3.61%. Besides, the inhibition in assay [7] was 4.02%; in assay [8], 3.13%; in assay [9] it was 5.1%; in assay [10], 2.34%.
On to `Cc1nnc(-c2cccc(-c3ccc(C(=O)NCC4CC4)cc3)c2)o1`, for which the inhibition in assay [1] stood at 2.8%; in [2] it was 4.47%; in assay [3] it was 10.8%; in assay [4], 2.96%; in assay [5] it was 7.09%; in assay [6], 3.56%. For the same compound, the inhibition in [7] amounted to 7.89%; in assay [8] it was 5.16%; in assay [9], 6.56%; in assay [10], 0.86%.
`COc1ccc2ncn(-c3cc(O[C@H](C)c4ccccc4C(F)(F)F)c(C(N)=O)s3)c2c1`: the inhibition in assay [1] is 9.8%; in assay [2], 0.33%; in assay [3], 0.95%; in [4], -1.23%; in [5] it was 0.53%; in assay [6], -0.12%. The inhibition in [7] is 0.72%; in assay [8], -0.57%; in assay [9], 3.14%; in assay [10], 0.8%.
Consider `NS(=O)(=O)c1ccc(N/N=C2\C(=O)Nc3ccc(C(=O)NCc4ccncc4)cc32)cc1`, for which the inhibition in assay [1] stood at 11.3%; in assay [2], 3.41%; in assay [3], 12.9%; in assay [4], 0.65%; in assay [5], 8.08%; in assay [6], 4.07%. In addition, the inhibition is 8.33% in assay [7], 41.7% in [8], 75.5% in assay [9] and 5.3% in [10].
Consider `CC(C)c1ccc(-c2cc(-c3c[nH]nc3-c3ccccn3)ccn2)cc1`, for which the inhibition in [1] is -0.11%; in assay [2], 1.94%; in assay [3], 0.95%; in assay [4] it was 3.97%; in [5], 3.85%; in assay [6], 0.19%. In addition, the inhibition was -1.62% in [7], -0.34% in [8], -1.2% in assay [9] and 0.19% in [10].
Take `CN1CCC(C(=O)Nc2n[nH]c3nc(-c4ccc(O)cc4)c(Br)cc23)CC1`: the inhibition in assay [1] is 12.7% and 9.62%; in assay [2], 5.12% and 1.94%; in assay [3], 10.4% and 4.16%; in [4], 3.28% and 2.28%; in assay [5], 6.79% and 6.21%; in [6], 1.96% and 6.46%. The inhibition is 6.31% and 0.32% in [7]; 5.11% and 1.11% in assay [8]; 18.7% and 10.6% in assay [9]; 3.96% and 2.49% in assay [10].
As to `COc1cc(N2CCN(C(C)C)CC2)ccc1Nc1nc(Nc2cccc3ncccc23)c2cc[nH]c2n1`, the inhibition in [1] is 2.88%; in assay [2] it was 1.18%; in assay [3], -0.91%; in [4], -3.32%; in assay [5], -0.85%; in [6], 0.42%. The inhibition in assay [7] was found to be 0.55%; in [8], 0.27%; in assay [9], 0.86%; in [10], 0.57%.
As for `Nc1ncnc2occ(-c3ccc(NC(=O)Nc4cc(C(F)(F)F)ccc4F)cc3)c12`, the inhibition in [1] is 9.97% and 5.9%; in assay [2], 1.7% and 0.49%; in assay [3], 3.4% and 1.19%; in assay [4], -0.51% and 1.78%; in assay [5], 2.34% and 2.65%; in assay [6] it was 1.18% and 0.24%. The inhibition in [7] was 1.67% and -1.01%; in assay [8], 2.02% and -1.41%; in assay [9], 1.94% and -0.8%; in assay [10], -0.22% and 3.36%.
In the case of `COc1c(C(N)=O)cc(-c2ccc(Cl)cc2)cc1-c1ccc(S(N)(=O)=O)cc1`, the inhibition in assay [1] was found to be 3.2%; in assay [2], 0.41%; in assay [3] it was 2.71%; in assay [4] it was 5.14%; in assay [5] it was 5%; in [6], 1.37%. The inhibition in assay [7] amounted to 3%; in assay [8] it was 1.83%; in [9], 4.47%; in assay [10], 7.86%.
For the compound `COc1ccc(-c2nn3ncccc3c2-c2ccnc(Nc3ccc(F)c(F)c3)n2)cc1`, the inhibition in assay [1] was 1.98%; in [2] it was 3.06%; in assay [3] it was 9.35%; in assay [4], 5.4%; in [5] it was 7.74%; in assay [6] it was 5.09%. The inhibition in assay [7] worked out at 6.1%; in assay [8], 5.22%; in [9], 9.36%; in [10] it was 2.91%.
With `O=C(O[C@H]1CN[C@H](C#Cc2cc3ncnc(Nc4ccc5c(cnn5Cc5ccccc5)c4)c3s2)C1)N1CCOCC1`, the inhibition in assay [1] was -1.11%; in [2] it was -0.09%; in assay [3], -1.15%; in assay [4] it was -1.55%; in assay [5] it was 4.74%; in assay [6], -2.07%. For the same compound, the inhibition in assay [7] was determined as 0.07%; in assay [8], 1.24%; in assay [9], 3.86%; in [10], 2.29%.
Consider `COc1cc2c(cc1Nc1nc(Nc3cccc(F)c3C(N)=O)c3cc[nH]c3n1)N(C(=O)CN1CCN(C(C)C)CC1)CC2`, for which the inhibition in [1] was 11.7%; in [2], -0.48%; in assay [3], 1.29%; in [4] it was 1.96%; in assay [5], 0.58%; in assay [6], 0.73%. Besides, the inhibition in assay [7] was 0.46%; in assay [8] it was 1.45%; in assay [9], 3.93%; in assay [10], 5.43%.
As for `CS(=O)(=O)CCNCc1ccoc1-c1ccc2ncnc(Nc3ccc(OCc4ccccc4)cc3)c2c1`, the inhibition was -0.72% in [1]; 2.02% in assay [2]; 1.39% in [3]; 2.28% in assay [4]; -3.3% in assay [5]; 5.61% in assay [6]. Besides, the inhibition in assay [7] was 1.1%; in assay [8], -0.71%; in [9], -0.55%; in assay [10] it was 0.46%.
For the compound `Fc1ccc(Nc2nccc(-c3c(-c4ccc(C(F)(F)F)cc4)nn4ncccc34)n2)cc1F`, the inhibition in assay [1] is 0.66%; in assay [2] it was 2.17%; in [3], 2.25%; in [4], 0.8%; in [5], -0.85%; in [6], 2.84%. Further, the inhibition worked out at 1.5% in assay [7], 1.79% in assay [8], 0.39% in assay [9] and 1.16% in assay [10].
In the case of `O=C(O[C@H]1CN[C@H](C#Cc2cc3ncnc(Nc4ccc5c(ccn5Cc5cc(F)ccc5F)c4)c3s2)C1)N1CCOCC1`, the inhibition came to 2.42% in assay [1]; 3.69% in [2]; 3.13% in assay [3]; 4.36% in assay [4]; 0.96% in assay [5]; 3.53% in assay [6]. Besides, the inhibition in assay [7] came to 3.51%; in assay [8], 3.06%; in assay [9], 1.13%; in [10], 3.89%.
